# Hits are enriched below; roughly 8% of the tested compounds scored in any of these assays.
# HCV inhibitor = blocks hepatitis C virus. Potency, µM (series often up to 41.8 µM), for the others: top-dose activity change, negative = inhibition, usual class: inhibitors. actives 3.4% (n = 340,000). AID 651820. Huh7.5.1 HCVcc-Cre infection, luciferase reporter, 44 h; active = well fitted inhibition curve with a large enough effect; inconclusive = small, poorly fitted or top-dose-only effect, or another doubt; inactive = no such curve, though single readings can be large or run the other way; note: potency is the fitted concentration of half-maximal effect; % is set by controls: 0 for no effect and ±100 for the full control effect
#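 Seed cells (1,000/well) for 4 h; treat with compound and infect with HCVcc-Cre, moi about 0.5. Incubate 44 h, then detect luciferase activity.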
# SARS PLpro yeast = blocks SARS-CoV papain-like protease in a yeast assay; actives 0.19% (n = 330,000); Potency, µM (top dose mostly 32.9 µM), for the others: at the highest dose activity, positive = growth rescue, actives largely listed as activators; S. cerevisiae expressing SARS-CoV PLpro, growth rescue; AID 485353; calls by dose curve; note: potency is the fitted concentration of half-maximal effect; 0% is about no effect; nearly all actives have a fitted effect of over 55% in size
# HCMV inh = blocks human cytomegalovirus replication; HFF cells, HCMV-luciferase reporter, 72 h; stronger effect = lower value; activity change, negative = inhibition, % at 57.5 µM; actives 4.5% (n = 410,000); AID 1259415; in the data active = activity change below about -60%; inconclusive = no clear call, values can overlap the other calls; inactive = above about -39%; note: % is set by controls: 0 for no effect and ±100 for the full control effect
#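 HFF cells seeded 16 h at 37C, treated with compounds, infected with luciferase-reporter HCMV at MOI 1 PFU/cell; luciferase read at 72 h post infection, normalized to buffer-only and Salinomycin controls.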
# MARV entry inh = inhibitors of Marburg virus binding or cell entry; actives 1.8% (n = 300,000); AID 540276; Marburg virus pseudotyped entry inhibition, cell reporter; Potency, µM (doses to about 37.8 µM), inactives show at the top dose activity change, negative = inhibition, hits mostly inhibitors; calls by dose curve; tested in HEK293 cells; note: potency is the fitted concentration of half-maximal effect; % is set by controls: 0 for no effect and ±100 for the full control effect
# FMDV antiviral = antivirals against foot and mouth disease virus; FMDV antiviral cell-based qHTS; Potency, µM (doses to about 57.9 µM), inactives show at the highest dose activity change, negative = inhibition, actives largely listed as inhibitors; actives 1.2% (n = 410,000); calls by dose curve; tested in HEK293T cells; note: read-out not given here; potency is the fitted concentration of half-maximal effect; % is set by controls: 0 for no effect and ±100 for the full control effect; nearly all actives have a fitted effect of over 45% in size
# LASV entry inh = Lassa virus entry inhibition | AID 540256 | Lassa virus pseudotype entry inhibition, cell reporter | Potency, µM (titrated, usually from 37.9 µM), inactives show at the top dose activity change, negative = inhibition, actives largely listed as inhibitors | actives 1.2% (n = 300,000); calls by dose curve; tested in HEK293 cells; note: potency is the fitted concentration of half-maximal effect; % is set by controls: 0 for no effect and ±100 for the full control effect; nearly all actives have a fitted effect of over 50% in size
# An asterisk follows results filed as active; ? = inconclusive; · = no result shown; ! = a repeat was not active; [ ] = dose if it differs, or a comment.
SMILES,HCV inhibitor,SARS PLpro yeast,HCMV inh,MARV entry inh,FMDV antiviral,LASV entry inh
CC(=O)c1cnn(-c2ccccc2)c1C,8%,-1%,-24,?,11%,-6%
COC(=O)c1[nH]c2ccc(C)cc2c1NC(=O)CN1CCc2cc(OC)c(OC)cc2C1,10µM*,7%,-11,?,?,-23%
CC(C)(C)CC(C)(C)NC(=O)C(=O)c1cccnc1,·,·,12,·,·,·
CCC(=Nc1ccc2c(c1)CCC2)c1c(O)n(C2CCCCC2)c(=O)[nH]c1=O,1%,2%,-85*,0%,-5%,?
CS(=O)(=O)n1nc(-c2ccco2)nc1NCc1ccccc1Cl,·,·,15,-1%[46.1 µM],22%,24%[46.1 µM]
CC(C)CCn1cnc2c(sc3nc4c(cc32)CSC(C)(C)C4)c1=O,25%,20%,-74*,-13%,-3%,3%
COc1cc(NC(=O)c2cc(C(C)C)on2)c(OC)cc1Cl,11µM*,-19%,85,15µM*,-8%,?
CCOc1cc(/C=N\NC(=O)c2ccc(NC(=O)C(C)(C)C)cc2)ccc1OC(=O)c1cccc(C)c1,3.2µM*,5%,-11,2.6µM*,8.9µM*,6.5µM*
C=CCNC(=O)c1ccc(CN(c2ccc(OCC)cc2)S(=O)(=O)c2ccc(C)cc2)cc1,11µM*,-6%,-7,·,-2%,·
COc1ccc(/C=N/Nc2ncnc3c2[nH]c2ccc(C)cc23)c(OC)c1OC,?,-1%,-80*,-16%[46.1 µM],0%,?
CCCc1c(C(=O)Nc2ccc(C(F)(F)F)cc2)cnn1-c1ccccc1,?,-2%,-16,·,?,·
O=C(c1ccc(N2CCC(NCCCn3ncc4ccccc43)CC2)cc1)N1CCc2ccccc2C1,·,·,·,·,0%,·
COc1cccc(NC(=O)CNC(=O)[C@@H]2Cc3ccccc3CN2C(=O)OC(C)(C)C)c1,-1%,3%,-37,-9%[46.1 µM],-3%,?
O=C(COc1ccc(Br)cc1)Nc1ccccc1C(=O)N1CCOCC1,·,1%,-8,9%,-29%,3%
COC(=O)C(C)N1C(=O)S/C(=C/c2cc(C)n(C(C)C)c2C)C1=O (stereo not drawn),10µM*,5%,14,?,-23%,-27%
COc1ccccc1NC(=O)C(Cc1ccccc1)NS(=O)(=O)c1cccc2nsnc12 (stereo not drawn),·,·,-15,6%[46.1 µM],26%,?
Cc1ccc(-n2nc3c(=O)n(CC(=O)NCc4ccccc4)nc(C)c3c2C)cc1,?,-3%,-29,·,0%,·
COc1ccc(/C=C/C(=O)NCCc2c[nH]c3ccccc23)cc1OC,-28%,-1%,0,·,0%,·
Cc1ccc(S(=O)(=O)N(C)C)cc1NC(=O)CSc1nc2ncc(Cl)cc2[nH]1,2.5µM*,-7%,5,-3%,?,-2%
COc1cccc2c1NC1(c3ccccc3)c3ccccc3-n3nncc3CN1C2=O (stereo not drawn),·,·,-4,·,·,·
O=C(c1cc(COc2ccc3ncccc3c2)on1)N1CCCC1,7.1µM*,-6%,?,?,-23%,-10%
COC(=O)CCC(=O)NC(=S)Nc1sc(C)c(C)c1C(N)=O,1%,3%,?,-24%,14%,?
CC(C)CCn1c(=O)c2ccccc2n2c(CN3CCCC3)nnc12,-2%,-1%,-20,17%[46.1 µM],-2%,3%[46.1 µM]
CCCCOC(=O)Nc1ccc(S(=O)(=O)Nc2nc(C)cc(C)n2)cc1,3%,0%,25,-6%,50%,-22%[14.3 µM]
COc1ccccc1N(C(=O)CCl)c1cn(C(C)=O)c2ccccc12,?,-1%,-97*,·,18µM*,·
SMILES,HCV inhibitor,SARS PLpro yeast,HCMV inh,MARV entry inh,FMDV antiviral,LASV entry inh
CC(C)CN(CC(C)C)C(=O)c1cccc(S(=O)(=O)N2CCc3ccccc32)c1,?,3%,-17,?,-6%,·
Cc1cc(NCCC(C)C)n2nc(C)c(-c3ccccc3)c2n1,8.9µM*,-57%,12,?,1%,-6%
Cc1ccc(C)c(NC(=O)c2cnn(-c3ccc(F)cc3F)c2C2CCNCC2)c1,·,·,12,·,-14%,24%[46.1 µM]
Cc1cccc(N2CCN(C(=O)C3(S(=O)(=O)c4ccc(Cl)cc4)CC3)CC2)c1C,?,1%,?,·,-15%,·
CCOc1ccccc1C(=O)N1CC(=O)Nc2ccc(C)cc2C1c1ccccc1 (stereo not drawn),·,·,22,-1%[46.1 µM],-5%,-1%[46.1 µM]
NC(=O)N1CCC2=C1CCCC2,·,·,·,5%[46.1 µM],·,·
Cc1cc(Nc2cccc(Cl)c2)nc2ccc(NC(=O)COc3ccc(Cl)cc3)cc12,·,·,-106*,·,-18%,-3%[46.1 µM]
Cn1c(=O)c2cc(NC(=S)NCc3ccccc3F)ccc2n1Cc1ccccc1,·,·,-20,·,-18%,·
O=C(COC(=O)CNC(=O)c1ccc([N+](=O)[O-])o1)Nc1ncc(C(F)(F)F)cc1Cl,2.8µM*,-4%,-13,·,-5%,·
COc1ccc(N2CCN(C(=O)CSc3nnc(-c4cc5ccccc5cc4O)n3C)CC2)cc1,?,-2%,-67*,-18%,25µM*,-2%
Cc1nc2ccc(NC(=O)c3ccccc3)cc2s1,6%,-1%,29,-15%,55%,7%
Cc1cccc(N2CCN(C(=O)c3cnn(-c4cccc(Cl)c4C)c3C3CCNCC3)CC2)c1C,·,·,-99*,·,-19%,?
COc1cc(=O)n2c(c1C(=O)N(C)Cc1nonc1C)CCN(CC1CC=CCC1)CC2 (stereo not drawn),·,·,·,·,5%,·
COc1ccc(-c2sc3ccccc3c2/C=C/c2ccncc2)cc1,7.1µM*,-1%,26,·,-25%,·
CCOC(=O)N1CCN(C(=O)c2ccc3c(c2)sc2nc(-c4ccc(OC)cc4)cn23)CC1,14µM*!,-7%,·,?,-11%,-28%
Cc1ccc2c(c1)N(C(=O)CCC(=O)NCCCN1CCOCC1)CC(C)O2 (stereo not drawn),11%,0%,-65*,·,-20%,·
CCCC(c1nnnn1C1CCCCC1)N1C(=O)C(=O)c2ccccc21 (stereo not drawn),·,·,-17,·,·,·
COc1cccc(N2CCN(C(=O)CN3CCSc4ccc(S(=O)(=O)N(C)C)cc43)CC2)c1,·,·,5,·,-22%,-9%[46.1 µM]
Nc1ccc(-c2nc3c(Cl)cc(N)cc3[nH]2)cc1,?,1%,?,?,4µM*,11µM*
Cc1ccc(S(=O)(=O)c2c(C)nn(C(C)(C)C)c2OC(=O)C(C)(C)C)cc1,?,-29%,32,?,?,?

# Bioassay records: PubChem BioAssay, National Center for Advancing Translational Sciences (NCATS)
